Screen size: about 4,800 compounds; about 420 (8.8%) showed an effect of 50% or more. This excerpt belongs to a sample that is enriched for strong results.
tested on: Plasmodium falciparum; assay: Confirmatory screen in NF54 nanoGlo assay, in single point, at 2uM, 72h; type: functional, Erythrocyte; settings: timepoint 72 hour

| Compound | % Inhibition [%] |
| --- | --- |
| O=C(Nn1cnc2ccccc2c1=O)c1cnccn1 | 2 |
| CCN(C(=O)Cn1cc(-c2ccccc2)c2ncn(CC)c(=O)c21)c1ccccc1 | 75 |
| C[C@H]1CCCN(c2nc(-c3ccccn3)nc3ccccc23)C1 | 97 |
| COc1ccc([C@@]2(C)NC(=O)N(CC(=O)N3CC(=O)Nc4ccccc43)C2=O)cc1OC | 2 |
| O=C(Nc1nc2cccc(Cl)c2o1)c1cccc(F)c1 | 92 |
| Cc1cccc(NC(=O)CS(=O)(=O)Cc2cc(Cl)cc3c2OCOC3)c1C | -10 |
| Cc1cc(-n2c(C)cc(C(=O)Cn3c(C(F)(F)F)ccc(C(N)=O)c3=O)c2C)no1 | 25 |
| CC(C)C[C@H](N)C(=O)N1CC2CCCCC2C1 (stereo partly drawn) | -3 |
| CCc1nc(NS(=O)(=O)c2cc(Cl)sc2Cl)no1 | -4 |
| COc1ccc([C@@H]2CN(S(=O)(=O)c3ccc(OC)cc3)CCN2C)cc1 | 1 |
| CN(Cc1ccccc1)c1nc2ncn(CC(=O)NC3CCCCC3)c(=O)c2s1 | -17 |
| CCOc1ccc([C@@H](Nc2nc(C)cc(C)n2)c2cc(C)sc2NC(=O)c2ccccc2)cc1 | 1 |
| CNC(=O)c1cc(NS(=O)(=O)N2CCCCCC2)ccc1F | -8 |
| CCOC(=O)c1cc(NC(=O)C(C)(C)NC(=O)OC(C)(C)C)c(F)cc1C | -2 |
| c1coc(CNc2nc(Nc3cccc4ccccc34)nc3ccccc23)c1 | 20 |
| C[C@](O)(CCc1ccccc1)C(=O)NCCc1ncc[nH]1 | 3 |
| O=C(c1ccccc1)n1c(=O)n(C(=O)c2ccccc2)c2ccccc21 | 6 |
| CCc1cc(C(=O)N(CC)c2ccccc2)c2c(C)noc2n1 | -7 |
| O=S(=O)(Cc1ccno1)NCCc1ccccc1OC(F)F | 2 |
| Cc1cc(=O)n(CC(=O)Nc2ccc(Cl)c(C(F)(F)F)c2)c(-c2ccc(F)cc2)n1 | -6 |
| O=C(Nc1nc2ccccc2[nH]1)C1CCN(c2cc3c(nn2)CCC3)CC1 | 5 |
| Cc1cc(=O)n2ncc(C(=O)NCc3cc(F)cc(F)c3)c2[nH]1 | -13 |
| COc1ccc([C@H](C(=O)Nc2ccc(N(C)C)cc2)N(Cc2ccccc2)C(=O)Cc2ccccc2)cc1OC | -4 |

| Compound | % Inhibition [%] |
| --- | --- |
| Cc1c(CCNC(=O)NCC2CC23CCc2ccccc23)cnn1C (stereo not drawn) | -4 |
| Cc1cc(C(=O)Nc2ccc(Br)c(C)n2)no1 | -12 |
| CCCN1C(=O)c2ccccc2N2C(=O)CC[C@@]12C(=O)Nc1ccc(OC)cc1 | 92 |
| O=C(O)Cc1sc(-c2ccc(Cl)cc2)nc1-c1ccc(Oc2ccccc2)cc1 | 0 |
| COc1ccccc1CN(C(=O)c1ccc(C)cc1)c1ccc(CC(=O)NCCN2CCCCC2)cc1 | 39 |
| Cc1ccc(-c2nc3c(c(=O)n2CC(=O)NC[C@H]2CCCO2)CCN(Cc2ccccc2)C3)cc1 | -9 |
| Cc1cccc(NC(=O)c2c(C)sc3ncnc(N4CCCCC4)c23)c1C | 10 |
| CC(C)(C)OC(=O)NS(=O)(=O)Nc1nccs1 | -13 |
| COc1ccc(-c2noc(Cn3c(=O)c4ccccc4n(CC(=O)Nc4cc(C)ccc4C)c3=O)n2)cc1 | 0 |
| COC[C@H](NCCc1cc(F)cc2c1OCOC2)C1CC1 | 63 |
| CCn1cc2c(n1)c(=O)n(Cc1ccc(C)cc1)c(=O)n2CC(=O)Nc1ccc(C)cc1C | -10 |
| Cc1oc(-c2ccn[nH]2)cc1S(=O)(=O)Nc1cccc(Cl)c1 | 52 |
| CCn1cc(C(=O)Nc2ccc(C(=O)N3CCCCC3)cc2)cn1 | 1 |
| CCC1CN2CCCC2CN1C(=O)Nc1nc2ccccc2s1 (stereo not drawn) | -1 |
| COc1cccc(NC(=O)c2ccc3c(c2)N(C)[C@@H]2CCCCCN2C3=O)c1 | 5 |
| O=C(c1ccccc1)c1ccc(O)c(CN2CCCN(c3ccc(C(F)(F)F)cn3)CC2)c1O | 79 |
| Cc1ccc(Cc2nc(N3CCCN(C(=O)CCc4ccccc4)CC3)c3cnn(-c4ccccc4)c3n2)cc1 | 1 |
| Cc1ccc(Cn2cnc(NC(=O)CCn3c(=O)cc(C(F)F)c4cn(C)nc43)n2)cc1 | -8 |
| CCC(C)(CC)[C@@](O)(C#CC[N+]1(Cc2ccccc2Cl)CCCCC1)c1ccccc1 | 4 |
| O=C(CCC(=O)Nc1cccnc1)NCc1ccc2c(c1)OCO2 | -2 |
| CN(C)c1noc(CN2CCc3ccc(F)cc3C2)n1 | 25 |
| Oc1nc(-c2cccc(C(F)(F)F)c2)sc1-c1ccccc1 | 0 |
| Cc1cc(-c2ccccc2)nc(O)c1S(C)(=O)=O | -3 |

| Compound | % Inhibition [%] |
| --- | --- |
| Cc1nn(-c2ncc(C(F)(F)F)cc2Cl)c(=O)n1-c1cccc(F)c1 | -4 |
| CC(C)c1nc(C(=O)Nc2[nH]c(=O)ncc2F)cs1 | 92 |
| CNc1nc(N2C[C@H](C)[C@@](O)(C3CC3)C2)nc2c1CCC2 | -11 |
| Cc1ncc(C(=O)Nc2cc3c(=O)[nH]cnc3cc2F)c(C2CC2)n1 | 3 |
| COc1cccc(CNC(=O)Cn2c(=O)n(Cc3cccc(OC)c3)c(=O)c3sccc32)c1 | 2 |
| O=C(NC[C@H]1CCS(=O)(=O)C1)c1ccc2[nH]c3c(c2c1)CCCC3 | -6 |
| Cc1cc2nc(C)c3c(n2n1)N(Cc1ccccc1Cl)CC3 | -2 |
| COc1cc(C)c2[nH]c3c(c(=O)c2c1)CN(CC(=O)Nc1ccc(F)c(C)c1)CC3 | 14 |
| Cc1ccc(CN2CCN(C[C@@H](O)Cn3c4ccccc4n4c(=O)cc(C)c(C#N)c34)CC2)c(C)c1 | 89 |
| CNC[C@H]1CCCN1C(=O)c1ccc(-c2noc(C(F)(F)F)n2)cc1 | 29 |
| O=C(CCn1ncc2c(Cl)cccc21)NCC1CCCC1 | -9 |
| COc1cc(NC(=O)c2ccccc2Cl)cc(S(=O)(=O)c2ccc(Cl)cc2)c1 | -15 |
| OC1CCC(Nc2cncc(-n3cccn3)n2)CC1 (stereo not drawn) | -2 |
| CN(C(=O)C1C(C(=O)O)C1(C)C)c1ccccc1OC(F)F (stereo not drawn) | -2 |
| Cc1cnccc1NCCNC1CCN(c2ccc(Cl)cc2)CC1 | 99 |
| CCOc1cc(Cl)ccc1C(=O)NC1CCN(C[C@H]2CCOC2)CC1 | 1 |
| Cc1cccc(NS(=O)(=O)c2ccc3c(c2)Cc2cc(S(=O)(=O)Nc4cccc(C)c4)ccc2-3)c1 | 10 |
| Cc1c(C(=O)c2ccc(Cl)c(Cl)c2)sc2nc3cc(F)c(F)cc3n12 | -11 |
| COCCN(Cc1nc(C(=O)NC(C)C)cs1)C(=O)Nc1ccc(C(C)C)cc1 | 4 |
| CCOc1cc(C(=O)Nc2ccc3nc4c(c(Nc5ccc(OC)c(OC)c5)c3c2)CCCC4)cc(OCC)c1OCC | 96 |
| COc1ccccc1Cn1cnc2c1c(=O)n(C1CCCCC1)c(=O)n2-c1ccccc1Cl | 83 |
| Cc1nn(C)c2c(N3CCOCC3)nc(C3CC3)nc12 | -8 |
